# Data reported in PubChem BioAssay (NCATS).
# Results filed as inconclusive are left out. Values without a mark were called inactive. Calls of active or inactive are those of the source. Calls follow the shape of the full dose curve.
# Test: Primary qHTS for inhibitors of SARS-S pseudo-typed particle cell entry (AID 1479145); also: nearly all actives have a fitted effect of over 45% in size
# Conditions: SARS-S pseudotyped particle cell entry, luciferase reporter; series mostly up to 57.1 µM; activity change, negative = inhibition: at the top concentration
# % is scaled to controls: 0 for no effect and ±100 for the full control effect; potency is read from the fitted curve at half-maximal effect.
Structure (SMILES),"activity change, negative = inhibition",outcome,Potency
CCN1CCCC(OC(=O)C(c2ccccc2)c2ccccc2)C1 (stereo not drawn),-10.7%,,
CC(C)(C)NCC(O)COc1cccc2c1CCC(=O)N2 (stereo not drawn),,inactive,
CC1=C(C)C(=O)C(C(CCCCCC(=O)O)c2ccccc2)=C(C)C1=O (stereo not drawn),-17.2%,,
CCOC(=O)c1ccc(NC(=O)CN2CCCCC2)cc1,4.03%,,
O=C1OC2(c3ccc(O)cc3Oc3cc(O)ccc32)c2ccccc21,,inactive,
Cc1cc(O)c(C(C)C)cc1Cl,-2.37%,,
Nc1ccc2cc3ccc(N)cc3nc2c1,,,14.1 µM (active)
CNC(=O)Oc1ccc2c(c1)[C@]1(C)CCN(C)[C@@H]1N2C,,inactive,
C[N+](C)(C)CCOC(=O)CCC(=O)OCC[N+](C)(C)C,,inactive,
Cc1ccc(=O)n(-c2ccccc2)c1,,inactive,
COc1ccc2c(c1)c(CC(=O)OCC(=O)O)c(C)n2C(=O)c1ccc(Cl)cc1,-25.6%,,
C[C@@]12C(=O)OC(=O)[C@]1(C)C1CCC2O1,,,14.1 µM (active)
O=C(CCCN1CCN(c2ccccn2)CC1)c1ccc(F)cc1,,inactive,
N[C@H]1CN(c2c(F)cc3c(=O)c(C(=O)O)cn(C4C[C@@H]4F)c3c2Cl)CC12CC2 (stereo partly drawn),-15.3%,,
CCCCC(=O)O[C@]1(C(=O)CO)[C@@H](C)C[C@H]2[C@@H]3CCC4=CC(=O)C=C[C@]4(C)[C@@]3(F)[C@@H](O)C[C@@]21C,,inactive,
CCC1Nc2cc(Cl)c(S(N)(=O)=O)cc2S(=O)(=O)N1 (stereo not drawn),,inactive,
CCCCCCCCCCCCCCCCCCNC(=O)OC1CCN(C(=O)OC[C@H](COC(=O)N(Cc2cccc[n+]2CC)C(=O)c2ccccc2OC)OC)CC1,,,25.1 µM (active)
O=C1c2cccc(O)c2C(=O)c2c(O)cccc21,-8.71%,,
CN(Cc1ccc(C(C)(C)C)cc1)Cc1cccc2ccccc12,,inactive,
COC(=O)Nc1nc2ccc(S(=O)c3ccccc3)cc2[nH]1 (stereo not drawn),,inactive,

Structure (SMILES),"activity change, negative = inhibition",outcome,Potency
CCCNC(C)(C)COC(=O)c1ccccc1,-35.8%,,
[O-][n+]1ccccc1SSc1cccc[n+]1[O-],-97.5% [at 26.4 µM],,
CCCCCCCCCCCCCCCC[N+](C)(C)Cc1ccccc1,,,7.94 µM (active)
Cn1cnc2c1c(=O)[nH]c(=O)n2C,0.977%,,
CCCCOc1ccc(OCCCN2CCOCC2)cc1,1.97%,,
C[C@]12CC[C@@H]3c4ccc(O)cc4CC[C@H]3[C@@H]1CC[C@@H]2OC(=O)CCC1CCCC1,,inactive,
Cc1ccc(Nc2c(F)cccc2Cl)c(CC(=O)O)c1,-6.34%,,
C[C@H]1O[C@@H](O[C@H]2CC[C@@]3(C)[C@H](CC[C@@H]4[C@@H]3C[C@@H](O)[C@]3(C)[C@@H](C5=CC(=O)OC5)CC[C@]43O)C2)C[C@H](O)[C@@H]1O[C@H]1C[C@H](O)[C@H](O[C@H]2C[C@H](O)[C@H](O[C@@H]3O[C@H](CO)[C@@H](O)[C@H](O)[C@H]3O)[C@@H](C)O2)[C@@H](C)O1,,,0.891 µM (active)
CCCCCCCCCCCCCCCC[n+]1ccccc1,,,3.16 µM (active)
CCOC(=O)c1cccc(N)c1,,inactive,
CC(O)COc1ccccc1 (stereo not drawn),,inactive,
CC[N+]1(CC)CCC(=C(c2ccccc2)c2ccccc2)C1C (stereo not drawn),4.72%,,
CN(C)CCN(Cc1cccs1)c1ccccn1,-29.9%,,
CCC(=O)O[C@]1(C(=O)COC)[C@@H](C)C[C@H]2[C@@H]3CCC4=CC(=O)C=C[C@]4(C)C3(F)[C@@H](O)C[C@@]21C (stereo partly drawn),-76.7%,,
CCCCOc1ccc(CC(=O)NO)cc1,,inactive,
C#C[C@]1(O)CC[C@H]2[C@@H]3CCC4=CC(=O)CC[C@@H]4[C@H]3CC[C@@]21C,-14%,,
CC(=O)Oc1ccc(C(c2ccc(OC(C)=O)cc2)c2ccccn2)cc1,,,1.41 µM (active)
C[C@H](N)[C@H](O)c1cccc(O)c1,,inactive,
NCC1CCC(C(=O)Oc2ccc(CCC(=O)O)cc2)CC1 (stereo not drawn),,inactive,
O=C(O)CCC(=O)c1ccc(-c2ccccc2)cc1,,inactive,

# Test: Primary qHTS for Huh7 cytotoxicity: counterscreen for inhibitors of MERS-S pseudotyped particle cell entry (AID 1479147)
# Conditions: cell viability read-out; series mostly up to 57.1 µM; activity change, negative = cytotoxicity: at the top concentration
Structure (SMILES),"activity change, negative = cytotoxicity",outcome,Potency
CCN1CCCC(OC(=O)C(c2ccccc2)c2ccccc2)C1 (stereo not drawn),-12.8%,,
CC(C)(C)NCC(O)COc1cccc2c1CCC(=O)N2 (stereo not drawn),,inactive,
CC1=C(C)C(=O)C(C(CCCCCC(=O)O)c2ccccc2)=C(C)C1=O (stereo not drawn),-8.29%,,
CCOC(=O)c1ccc(NC(=O)CN2CCCCC2)cc1,-7.2%,,
O=C1OC2(c3ccc(O)cc3Oc3cc(O)ccc32)c2ccccc21,0.683%,,
Cc1cc(O)c(C(C)C)cc1Cl,-4.73%,,
CNC(=O)Oc1ccc2c(c1)[C@]1(C)CCN(C)[C@@H]1N2C,2.55%,,
C[N+](C)(C)CCOC(=O)CCC(=O)OCC[N+](C)(C)C,,inactive,
Cc1ccc(=O)n(-c2ccccc2)c1,1.39%,,
COc1ccc2c(c1)c(CC(=O)OCC(=O)O)c(C)n2C(=O)c1ccc(Cl)cc1,,inactive,
C[C@@]12C(=O)OC(=O)[C@]1(C)C1CCC2O1,,,22.4 µM (active)
O=C(CCCN1CCN(c2ccccn2)CC1)c1ccc(F)cc1,-0.824%,,
N[C@H]1CN(c2c(F)cc3c(=O)c(C(=O)O)cn(C4C[C@@H]4F)c3c2Cl)CC12CC2 (stereo partly drawn),,inactive,
CCCCC(=O)O[C@]1(C(=O)CO)[C@@H](C)C[C@H]2[C@@H]3CCC4=CC(=O)C=C[C@]4(C)[C@@]3(F)[C@@H](O)C[C@@]21C,,inactive,
CCC1Nc2cc(Cl)c(S(N)(=O)=O)cc2S(=O)(=O)N1 (stereo not drawn),,inactive,
CCCCCCCCCCCCCCCCCCNC(=O)OC1CCN(C(=O)OC[C@H](COC(=O)N(Cc2cccc[n+]2CC)C(=O)c2ccccc2OC)OC)CC1,-21.1%,,
O=C1c2cccc(O)c2C(=O)c2c(O)cccc21,-23.7%,,
CN(Cc1ccc(C(C)(C)C)cc1)Cc1cccc2ccccc12,,inactive,
COC(=O)Nc1nc2ccc(S(=O)c3ccccc3)cc2[nH]1 (stereo not drawn),-11.7%,,

Structure (SMILES),"activity change, negative = cytotoxicity",outcome,Potency
CCCNC(C)(C)COC(=O)c1ccccc1,2.97%,,
CCCCCCCCCCCCCCCC[N+](C)(C)Cc1ccccc1,-20.8%,,
Cn1cnc2c1c(=O)[nH]c(=O)n2C,,inactive,
CCCCOc1ccc(OCCCN2CCOCC2)cc1,0.272%,,
C[C@]12CC[C@@H]3c4ccc(O)cc4CC[C@H]3[C@@H]1CC[C@@H]2OC(=O)CCC1CCCC1,,inactive,
Cc1ccc(Nc2c(F)cccc2Cl)c(CC(=O)O)c1,-7.6%,,
C[C@H]1O[C@@H](O[C@H]2CC[C@@]3(C)[C@H](CC[C@@H]4[C@@H]3C[C@@H](O)[C@]3(C)[C@@H](C5=CC(=O)OC5)CC[C@]43O)C2)C[C@H](O)[C@@H]1O[C@H]1C[C@H](O)[C@H](O[C@H]2C[C@H](O)[C@H](O[C@@H]3O[C@H](CO)[C@@H](O)[C@H](O)[C@H]3O)[C@@H](C)O2)[C@@H](C)O1,,,1 µM (active)
CCCCCCCCCCCCCCCC[n+]1ccccc1,,,11.2 µM (active)
CCOC(=O)c1cccc(N)c1,,inactive,
CC(O)COc1ccccc1 (stereo not drawn),,inactive,
CC[N+]1(CC)CCC(=C(c2ccccc2)c2ccccc2)C1C (stereo not drawn),,inactive,
CN(C)CCN(Cc1cccs1)c1ccccn1,-2.76%,,
CCC(=O)O[C@]1(C(=O)COC)[C@@H](C)C[C@H]2[C@@H]3CCC4=CC(=O)C=C[C@]4(C)C3(F)[C@@H](O)C[C@@]21C (stereo partly drawn),-24.5%,,
CCCCOc1ccc(CC(=O)NO)cc1,-13.5%,,
C#C[C@]1(O)CC[C@H]2[C@@H]3CCC4=CC(=O)CC[C@@H]4[C@H]3CC[C@@]21C,-14.1%,,
CC(=O)Oc1ccc(C(c2ccc(OC(C)=O)cc2)c2ccccn2)cc1,-0.647%,,
C[C@H](N)[C@H](O)c1cccc(O)c1,,inactive,
NCC1CCC(C(=O)Oc2ccc(CCC(=O)O)cc2)CC1 (stereo not drawn),-2.75%,,
O=C(O)CCC(=O)c1ccc(-c2ccccc2)cc1,,inactive,
